# Measured values reported in PubChem BioAssay (NCATS).
# Records with an inconclusive call do not appear. A call without a number means that no potency is given here. The source made the active and inactive calls. Calls follow the shape of the dose curve; as a rule, active = well fitted inhibition curve with a large enough effect; inconclusive = small, poorly fitted or top-dose-only effect; inactive = flat fitted curve, though single readings scatter.
# Target: Glutathione peroxidase 1 (Homo sapiens) (UniProt P07203)
# Sequence (P07203 whole entry, looked up): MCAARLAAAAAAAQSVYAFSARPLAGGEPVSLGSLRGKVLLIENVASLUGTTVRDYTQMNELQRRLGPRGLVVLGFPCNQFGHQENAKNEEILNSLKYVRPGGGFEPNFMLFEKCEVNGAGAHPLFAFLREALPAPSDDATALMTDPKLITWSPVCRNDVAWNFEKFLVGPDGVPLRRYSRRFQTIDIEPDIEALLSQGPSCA
# Test: Primary qHTS Assay for Inhibitors of Recombinant Selenoprotein Glutathione Peroxidase 1 (GPX1) (AID 1845191)
# Settings: recombinant GPX1, GR-coupled NADPH fluorescence, 15 min; series mostly up to 48.8 µM
# Outline: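 GR-coupled readout: NADPH consumption tracked by fluorescence, ex 340/em 450 nm, at t=0 and after 15 min at RT. Final mix 10 nM GPX1, 1 mM GSH, 0.5 mM CHP, 0.5 mM NADPH, 100 nM GR, 0.01% BSA, following 30 min enzyme–compound preincubation.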
# Also: nearly all actives have a fitted effect of over 65% in size.
SMILES,Potency,"activity, negative = inhibition"
C[C@]12C=CC(=O)C=C1[C@@H](F)C[C@@H]1[C@@H]2[C@@H](O)C[C@@]2(C)[C@H]1CC[C@]2(O)C(=O)CO,inactive,–
OCc1ccccc1O,inactive,–
NCCCC[C@H](N[C@@H](CCc1ccccc1)C(=O)O)C(=O)N1CCC[C@H]1C(=O)O,inactive,–
Oc1cc(O)c2c(c1)O[C@H](c1ccc(O)c(O)c1)[C@H](O)C2,inactive,–
COc1cc(N)c(Cl)cc1C(=O)NC1CCN(CCCOc2ccc(F)cc2)CC1OC (stereo not drawn),inactive,–
CCOC(=O)c1cccc(N)c1,inactive,–
C[C@]12CCC(=O)C=C1CC[C@H]1[C@@H]3CC[C@](O)(C(=O)CO)[C@@]3(C)C[C@H](O)[C@@]12F,inactive,–
C[C@@H](CN(C)C)CN1c2ccccc2Sc2ccccc21,inactive,–
OC[C@@H](O)[C@@H](O[C@@H]1O[C@H](CO)[C@H](O)[C@H](O)[C@H]1O)[C@H](O)[C@@H](O)CO,inactive,–
CCCCCC=CCC=CCCCCCCCC(=O)OCC,inactive,–
COCc1c(C(C)C)nc(C(C)C)c(/C=C/[C@@H](O)C[C@@H](O)CC(=O)O)c1-c1ccc(F)cc1,inactive,–
COc1ccc(OC)c(C(O)CNC(=O)CN)c1 (stereo not drawn),inactive,–
Cc1c(C(N)=O)cc([N+](=O)[O-])cc1[N+](=O)[O-],inactive,–
CCCCCCCCCCCCCCCCOP(=O)([O-])OCC[N+](C)(C)C,inactive,–
Oc1c(I)cc(I)c2cccnc12,inactive,–
COc1cccc(CCc2ccccc2OCC(CN(C)C)OC(=O)CCC(=O)O)c1 (stereo not drawn),inactive,–
CC1(C)OC[C@@H](COC(=O)CCc2ccc(OC[C@@H](O)CNCCNC(=O)N3CCOCC3)cc2)O1,inactive,–
CC(C)=CCC1C(=O)N(c2ccccc2)N(c2ccccc2)C1=O,inactive,–
O=c1c(-c2ccccc2)c1-c1ccccc1,inactive,–
O=C(O)CNC(=O)c1ccccc1,inactive,–

SMILES,Potency,"activity, negative = inhibition"
c1ccc(-c2ccc(C(c3ccccc3)n3ccnc3)cc2)cc1 (stereo not drawn),inactive,–
CN1CCCC(CC2c3ccccc3Sc3ccccc32)C1 (stereo not drawn),inactive,–
CCCCOc1cc(C(=O)NCCN(CC)CC)c2ccccc2n1,inactive,–
CC(O)(P(=O)(O)O)P(=O)(O)O,inactive,–
CCN(CCCCOC(=O)c1ccc(OC)c(OC)c1)C(C)Cc1ccc(OC)cc1 (stereo not drawn),inactive,–
CC1(C)O[C@@H]2C[C@H]3[C@@H]4CCC5=CC(=O)CC[C@]5(C)[C@@]4(F)[C@@H](O)C[C@]3(C)[C@]2(C(=O)CCl)O1,inactive,–
Oc1ccc(Cl)c2cccnc12,inactive,–
C[C@H]1C[C@H]2[C@@H]3CCC4=CC(=O)C=C[C@]4(C)[C@@]3(Cl)[C@@H](O)C[C@]2(C)[C@@]1(O)C(=O)CO,inactive,–
CCCOC(C(=O)OC1CCN(C)CC1)(c1ccccc1)c1ccccc1,inactive,–
CCn1cc(C(=O)O)c(=O)c2cnc(N3CCCC3)nc21,–,-13.1% [at 9.52 µM] (inactive)
OC[C@H]1O[C@@H](n2cnc3c(=S)nc[nH]c32)[C@H](O)[C@@H]1O,inactive,–
C=C1C[C@H]2[C@@H]3C=C(C)C4=CC(=O)CC[C@]4(C)[C@H]3CC[C@]2(C)[C@@]1(OC(C)=O)C(C)=O,inactive,–
COc1ccc(C2C(=O)c3ccccc3C2=O)cc1,inactive,–
Oc1c(I)cc(Cl)c2cccnc12,inactive,–
CCCCC(=O)O[C@]1(C(=O)CO)CC[C@H]2[C@@H]3CCC4=CC(=O)CC[C@]4(C)[C@H]3[C@@H](O)C[C@@]21C,inactive,–
CC(=O)OCC(=O)NCCCOc1cccc(CN2CCCCC2)c1,inactive,–
C#C[C@]1(O)CC[C@H]2[C@@H]3CCc4cc(OC5CCCC5)ccc4[C@H]3CC[C@@]21C,inactive,–
CC(=O)Oc1ccc2c(c1)CC[C@@H]1[C@@H]2CC[C@]2(C)[C@@H](O)CC[C@@H]12,inactive,–
C[C@H](CCC(=O)O)[C@H]1CC[C@H]2[C@@H]3C(=O)C[C@@H]4CC(=O)CC[C@]4(C)[C@H]3CC(=O)[C@]12C,inactive,–

# Target: Phospholipid hydroperoxide glutathione peroxidase GPX4 (Homo sapiens) (UniProt P36969)
# Sequence (P36969 whole entry, looked up): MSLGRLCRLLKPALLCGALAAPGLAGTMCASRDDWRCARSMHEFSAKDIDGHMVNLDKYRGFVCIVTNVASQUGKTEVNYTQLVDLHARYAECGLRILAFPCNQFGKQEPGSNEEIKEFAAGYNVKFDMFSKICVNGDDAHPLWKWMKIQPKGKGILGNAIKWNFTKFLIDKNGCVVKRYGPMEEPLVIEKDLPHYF
# Test: Primary qHTS Assay for Inhibitors of Recombinant Selenoprotein Glutathione Peroxidase 4 (GPX4) (AID 1845192)
# Settings: recombinant GPX4, GR-coupled NADPH fluorescence, 15 min; series mostly up to 50 µM
# Outline: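 Steps: GPX4 plus compound, 30 min RT; add GR/GSH/NADPH master mix; start with cumene hydroperoxide; read 340/450 nm fluorescence at 0 and 15 min. Finals were 200 nM GPX4, 1 mM GSH, 0.5 mM CHP, 0.5 mM NADPH, 100 nM GR.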
SMILES,Potency,"activity change, negative = inhibition"
C[C@]12C=CC(=O)C=C1[C@@H](F)C[C@@H]1[C@@H]2[C@@H](O)C[C@@]2(C)[C@H]1CC[C@]2(O)C(=O)CO,inactive,–
OCc1ccccc1O,inactive,–
NCCCC[C@H](N[C@@H](CCc1ccccc1)C(=O)O)C(=O)N1CCC[C@H]1C(=O)O,inactive,–
Oc1cc(O)c2c(c1)O[C@H](c1ccc(O)c(O)c1)[C@H](O)C2,inactive,–
COc1cc(N)c(Cl)cc1C(=O)NC1CCN(CCCOc2ccc(F)cc2)CC1OC (stereo not drawn),inactive,–
CCOC(=O)c1cccc(N)c1,inactive,–
C[C@]12CCC(=O)C=C1CC[C@H]1[C@@H]3CC[C@](O)(C(=O)CO)[C@@]3(C)C[C@H](O)[C@@]12F,inactive,–
C[C@@H](CN(C)C)CN1c2ccccc2Sc2ccccc21,inactive,–
OC[C@@H](O)[C@@H](O[C@@H]1O[C@H](CO)[C@H](O)[C@H](O)[C@H]1O)[C@H](O)[C@@H](O)CO,inactive,–
CCCCCC=CCC=CCCCCCCCC(=O)OCC,inactive,–
COCc1c(C(C)C)nc(C(C)C)c(/C=C/[C@@H](O)C[C@@H](O)CC(=O)O)c1-c1ccc(F)cc1,inactive,–
COc1ccc(OC)c(C(O)CNC(=O)CN)c1 (stereo not drawn),inactive,–
Cc1c(C(N)=O)cc([N+](=O)[O-])cc1[N+](=O)[O-],inactive,–
CCCCCCCCCCCCCCCCOP(=O)([O-])OCC[N+](C)(C)C,inactive,–
Oc1c(I)cc(I)c2cccnc12,inactive,–
COc1cccc(CCc2ccccc2OCC(CN(C)C)OC(=O)CCC(=O)O)c1 (stereo not drawn),inactive,–
CC1(C)OC[C@@H](COC(=O)CCc2ccc(OC[C@@H](O)CNCCNC(=O)N3CCOCC3)cc2)O1,inactive,–
CC(C)=CCC1C(=O)N(c2ccccc2)N(c2ccccc2)C1=O,inactive,–
O=c1c(-c2ccccc2)c1-c1ccccc1,inactive,–
O=C(O)CNC(=O)c1ccccc1,inactive,–

SMILES,Potency,"activity change, negative = inhibition"
c1ccc(-c2ccc(C(c3ccccc3)n3ccnc3)cc2)cc1 (stereo not drawn),inactive,–
CN1CCCC(CC2c3ccccc3Sc3ccccc32)C1 (stereo not drawn),inactive,–
CCCCOc1cc(C(=O)NCCN(CC)CC)c2ccccc2n1,inactive,–
CC(O)(P(=O)(O)O)P(=O)(O)O,inactive,–
CCN(CCCCOC(=O)c1ccc(OC)c(OC)c1)C(C)Cc1ccc(OC)cc1 (stereo not drawn),inactive,–
CC1(C)O[C@@H]2C[C@H]3[C@@H]4CCC5=CC(=O)CC[C@]5(C)[C@@]4(F)[C@@H](O)C[C@]3(C)[C@]2(C(=O)CCl)O1,inactive,–
Oc1ccc(Cl)c2cccnc12,inactive,–
C[C@H]1C[C@H]2[C@@H]3CCC4=CC(=O)C=C[C@]4(C)[C@@]3(Cl)[C@@H](O)C[C@]2(C)[C@@]1(O)C(=O)CO,inactive,–
CCCOC(C(=O)OC1CCN(C)CC1)(c1ccccc1)c1ccccc1,inactive,–
CCn1cc(C(=O)O)c(=O)c2cnc(N3CCCC3)nc21,–,-6.64% [at 9.73 µM] (inactive)
OC[C@H]1O[C@@H](n2cnc3c(=S)nc[nH]c32)[C@H](O)[C@@H]1O,inactive,–
C=C1C[C@H]2[C@@H]3C=C(C)C4=CC(=O)CC[C@]4(C)[C@H]3CC[C@]2(C)[C@@]1(OC(C)=O)C(C)=O,inactive,–
COc1ccc(C2C(=O)c3ccccc3C2=O)cc1,inactive,–
Oc1c(I)cc(Cl)c2cccnc12,inactive,–
CCCCC(=O)O[C@]1(C(=O)CO)CC[C@H]2[C@@H]3CCC4=CC(=O)CC[C@]4(C)[C@H]3[C@@H](O)C[C@@]21C,inactive,–
CC(=O)OCC(=O)NCCCOc1cccc(CN2CCCCC2)c1,inactive,–
C#C[C@]1(O)CC[C@H]2[C@@H]3CCc4cc(OC5CCCC5)ccc4[C@H]3CC[C@@]21C,inactive,–
CC(=O)Oc1ccc2c(c1)CC[C@@H]1[C@@H]2CC[C@]2(C)[C@@H](O)CC[C@@H]12,inactive,–
C[C@H](CCC(=O)O)[C@H]1CC[C@H]2[C@@H]3C(=O)C[C@@H]4CC(=O)CC[C@]4(C)[C@H]3CC(=O)[C@]12C,inactive,–
